# Compound activity from PubChem.
# Compounds with a hit are over-represented: about 1.4% of the library has one in this group of screens.
# TPT1 inh = Candida albicans TPT1 enzyme inhibitors, primary screen, biochemical, fluorescence polarization | tRNA 2'-phosphotransferase TPT1 (Candida albicans SC5314) | recombinant caTPT1, FP RNA substrate dephosphorylation | inhibition, % at 5 µM | hit rate 0.81% among 300,000 | AID 1962, 2009;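 active means inhibition above the mean of all tested compounds plus 3 SD, set per screening campaign, cut at about 24% in these data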;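 further: plate controls were DMSO alone for no effect and ferristatin control at 100 nM for full effect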
# HNF4A DNA FP = change in binding of human HNF4A to DNA, primary screen, biochemical, fluorescence polarization, FITC-DNA | Hepatocyte nuclear factor 4-alpha (Homo sapiens), P41235 | 1 h | activity change, % at 10 µM | hit rate 0.3% among 360,000; in the data active means activity change above about 30%, passing the limit was not always enough
# Target sequence (P41235 whole entry, looked up): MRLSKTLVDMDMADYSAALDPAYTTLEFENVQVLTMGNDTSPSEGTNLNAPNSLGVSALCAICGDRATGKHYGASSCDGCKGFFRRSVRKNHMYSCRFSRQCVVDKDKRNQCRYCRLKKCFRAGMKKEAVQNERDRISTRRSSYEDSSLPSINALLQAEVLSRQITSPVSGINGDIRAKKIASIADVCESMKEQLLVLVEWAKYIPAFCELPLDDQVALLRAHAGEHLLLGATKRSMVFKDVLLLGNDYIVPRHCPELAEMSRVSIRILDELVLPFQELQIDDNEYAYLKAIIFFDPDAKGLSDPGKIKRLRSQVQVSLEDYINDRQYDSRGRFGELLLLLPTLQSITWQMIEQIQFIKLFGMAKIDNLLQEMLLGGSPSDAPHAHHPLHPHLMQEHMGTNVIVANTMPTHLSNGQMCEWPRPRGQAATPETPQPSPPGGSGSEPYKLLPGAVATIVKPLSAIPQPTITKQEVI
# CRFR2-BP ag = agonists of CRF-BP/CRF-R2 complex, primary screen, cell-based, HEK293, calcium dye fluorescence, uHTS | CRF-binding protein / CRF receptor 2 complex (human) | calcium dye fluorescence (FLIPR); percent of saturating CRF peptide response | activation, % at 13.2 µM | hit rate 0.46% among 350,000;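 active means activation of at least 50%, plus an integration ratio under a set limit after plate pattern correction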;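 further: plate controls were neutral control wells without compound for no effect and CRF at EC100 for full effect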
# IDE inh = human IDE inhibitors in live cells, primary screen, fluorescence polarization, HEK cells, FAbetaB substrate; inhibition, % at 5.59 µM; hit rate 0.41% among 320,000; FAbetaB cleavage; Insulin-degrading enzyme (Homo sapiens), P14735;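 active means percent inhibition above the average of all tested compounds plus 3 SD, set per screening campaign, cut at about 16% in these data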;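 further: IDE supplied by intact live HEK cells; FP after avidin binding of uncleaved biotin substrate so inhibition keeps polarization high; 0% = DMSO wells and 100% = 60 µM reference IDE inhibitor Ii1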
# IDE cell activ = human IDE activators in live cells, primary screen, fluorescence polarization, HEK cells, FAbeta-B substrate. Insulin-degrading enzyme (Homo sapiens), P14735. activation, % at 5.96 µM. FAbeta-B cleavage; 0% vehicle, 100% cell-free pure enzyme wells. hit rate 0.073% among 340,000;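 active means activation above the mean of all tested compounds plus 3 SD, set per screening campaign, cut at about 17% in these data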
# Active calls of the source: *; . = no result given.
SMILES,TPT1 inh,HNF4A DNA FP,CRFR2-BP ag,IDE inh,IDE cell activ
O=C(NCCc1ccccc1)c1c[nH]c2ccccc2c1=O,.,1.0,72.8*,.,.
C#CCOCCOCCOCCNc1nc(N2CCN(C(=O)CCCCCCCCCCNC(=O)[C@@H](CCSC)n3cc(CCO)nn3)CC2)nc(N2CCN(C(=O)CCCCCCCCCCNC(=O)[C@H](CCCN=C(N)N)n3cc(C[C@@H](C)CC)nn3)CC2)n1,-2.0,256.7,2.5,8.0,44.8*
Cc1cc(N2CCCCC2)nc(N)n1,-1.1,2.1,235.3*,6.7,1.8
CCOC(=O)/C=c1/s/c(=C/c2ccc3cc(OC)ccc3c2)c(=O)n1CC(=O)NCC1CCCO1 (configuration not stated),.,34.1,79.2*,.,5.7
Cc1ccccc1Sc1ccc(N)cn1,12.6,71.6*,0.5,0.2,.
O=c1c2cc(Br)ccc2nc(-c2ccc(Cl)cc2)n1O,-3.1,2.7,72.7*,3.8,1.9
O=C(CCC(=O)c1cccs1)OCC(=O)N1CCN(C(=O)c2ccco2)CC1,-4.8,35.0*,1.8,8.0,1.7
CCOC(=O)c1cc(NC(=O)c2ccccc2)c(=O)oc1C(F)(F)F,.,46.1*,0.0,.,11.8
Cc1ccc(NC(=O)C2CCN(S(=O)(=O)c3ccc4c(c3)OCCCO4)CC2)nc1,-3.3,-0.5,-0.5,-1.0,9.2
O=C(NCC(=O)N(c1cccnc1)C(C(=O)NC1CCCCC1)c1ccccc1F)c1ccco1 (configuration not stated),-0.3,0.6,-0.3,-8.5,0.9
CC1CC(=O)c2c(cc3c(-c4c(O)cc(O)c5c(O)c6c(cc45)OC(C)CC6=O)c(O)cc(O)c3c2O)O1 (configuration not stated),-8.8,-39.1,3.8,-15.2,25.3*
CCOC(=O)C1=C(O)/C(=C/c2ccc(-c3ccccc3C(=O)O)o2)SC1=Nc1ccc(C)cc1,.,58.1*,42.9,.,-18.2
C#CCOCCOCCOCCNc1nc(N2CCN(C(=O)CCCCCCCCCCNC(=O)Cn3cc(C[C@@H](C)O)nn3)CC2)nc(N2CCN(C(=O)CCCCCCCCCCNC(=O)[C@@H]([C@H](C)O)n3cc(C)nn3)CC2)n1,-2.5,-5.2,3.9,3.6,3.3
Cc1ccc(CNC(=O)[C@H]2O[C@@H](n3cnc4c(N)ncnc43)[C@H](O)[C@@H]2O)o1,.,-0.4,.,.,.
CCCOc1ccc(C(=O)NNC(=S)NC(=O)c2ccccc2)cc1,-3.5,-0.6,179.7*,-0.6,-0.8
CC12CCCCN1CCCc1c2[nH]c2ccccc12 (configuration not stated),-4.1,-2.5,50.5*,-0.4,3.4
CC(=O)C1=C(O)C(=CC=Cc2ccccc2)OC1=O,.,59.6*,2.9,.,.
Cc1ccc(-n2nnnc2SCc2nc3sc(C)c(C)c3c(=O)[nH]2)cc1,20.4,30.2,3.5,7.9,-1.6
Cc1cccc(N2CCN(C3C(=O)Nc4ccccc4-n4nnnc43)CC2)c1C (configuration not stated),.,1.6,.,.,.
COc1cccc(OCCNc2cc(N3CCOCC3)ccc2[N+](=O)[O-])c1,-2.1,4.6,0.9,-4.1,9.2
C#CCOCCOCCOCCNc1nc(N2CCN(C(=O)CCCCCCCCCCNC(=O)[C@H](CO)n3cc(CCCCCN)nn3)CC2)nc(N2CCN(C(=O)CCCCCCCCCCNC(=O)[C@H](CCCN=C(N)N)n3cc(C[C@@H](C)CC)nn3)CC2)n1,3.0,.,.,-4.7,.
CCN(C[C@H]1N[C@@](C)(C(=O)OC)[C@H]2C(=O)N(Cc3ccccc3)C(=O)[C@@H]12)C(=O)C1CCCCC1,.,2.1,0.9,2.9,1.1
CC(C)(C)c1ccc(C(=O)NC(=S)NNC(=O)COc2ccccc2)cc1,-7.2,-0.5,95.7*,0.4,-13.7
CCOC(=O)C1=C(C)N(C)C(=O)NC1c1cccc2ccccc12 (configuration not stated),-0.9,-4.7,-0.7,3.1,-3.7
Cc1ccc(CN2CC(C(=O)N(Cc3nnc(-c4ccccc4Cl)o3)C3CC3)CC2=O)cc1 (configuration not stated),2.1,-0.3,-0.2,1.4,2.4
SMILES,TPT1 inh,HNF4A DNA FP,CRFR2-BP ag,IDE inh,IDE cell activ
CC(Oc1ccccc1Cl)C(=O)N(Cc1ccco1)C1CCS(=O)(=O)C1 (configuration not stated),-1.9,31.2*,-0.7,-2.2,7.3
CCN(CC)c1ccc(C(=C2C=CC(=[N+](CC)CC)C=C2)c2ccc(N(CC)CC)cc2)cc1,.,1.0,9.2,.,7.2
O=c1c2ccc(Cl)cc2nc(-c2cccc(C(F)(F)F)c2)n1O,-6.8,2.3,69.0*,0.9,4.9
Cn1c(CNC(=O)c2ccc(Cl)cc2)nnc1SCC(=O)N1CCOCC1,-0.3,0.9,2.1,-2.2,0.5
CCOC(=O)C1CCCN(c2ncnc3c2cnn3-c2ccc(Cl)cc2)C1 (configuration not stated),-0.5,2.7,100.6*,0.8,1.5
O=C(/C=C/c1ccc(F)cc1)c1cc(Br)ccc1O,2.0,1.4,-0.4,-0.4,-1.6
Cc1cccc(N2CCN(C(=S)Nc3ccc4nc(N5CCN(C)CC5)cc(C)c4c3)CC2C)c1 (configuration not stated),0.7,5.0,0.5,-10.5,30.1*
Cc1c(-n2cc(C(=O)c3cc(F)ccc3O)cc(C#N)c2=O)c(=O)n(-c2ccccc2)n1C,3.6,15.3,51.1*,11.0,-10.0
COc1ccc(C(O)c2nc(-c3ccccc3C)cs2)cc1 (configuration not stated),.,2.5,.,.,.
CCc1cc(C(=O)OC)c(NC(=O)CC2Nc3cc(C)c(C)cc3NC2=O)s1 (configuration not stated),14.3,60.8*,14.6,-0.4,2.2
CCN1C(=O)Cc2cc(S(=O)(=O)NCCc3ccccc3)ccc21,0.0,-0.8,0.7,0.5,4.4
CC1CN(C(=O)C(C)OC(=O)c2ccc3ncsc3c2)CC(C)O1 (configuration not stated),.,1.7,-0.5,4.2,-2.5
CC(C(=O)Nc1ccc(C(=O)O)c(O)c1)N1C(=O)/C(=C\c2ccco2)SC1=S (configuration not stated),15.1,-14.1,-0.6,11.6,-4.8
Cc1cc(N2CCCC2)c(F)cc1/C=C\[N+](=O)[O-],.,-1.1,120.5*,.,-41.3
Cc1ccc(C(=O)NNC(=S)NC(=O)COc2ccccc2)cc1,-1.6,1.5,141.7*,8.4,1.6
CCOC(=O)c1sc(-c2ccc(F)cc2)cc1NC(=O)Nc1ccccc1OC,-3.1,1.1,89.2*,1.4,-5.2
